Compound activity: PubChem BioAssay, National Center for Advancing Translational Sciences (NCATS)
HT1080-NT tox: qHTS for induction of synthetic lethality in tumor cells producing 2HG: qHTS for the HT-1080-NT fibrosarcoma cell line | HT-1080-NT fibrosarcoma viability, CellTiter-Glo ATP luminescence, 48 h | Potency, µM (highest dose often 46.1 µM), without a hit: at the highest dose activity, negative = less viability, hits mostly cytotoxic | 1.6% of 360,000 active | AID 686970, 2013;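 also: NT is the 2HG producing partner of a matched IDH1 knockdown line; potency is read from the fitted curve at half-maximal effect; 0% = DMSO-treated cells and -100% = media-only wells without cells; nearly all actives have a fitted effect of over 55% in size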
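Toxicity toward the 2HG-producing NT line was scored as %Activity, normalised to DMSO and no-cell wells, from CellTiter-Glo luminescence after 48 hours' treatment.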
HT1080 IDH1KD tx: qHTS for induction of synthetic lethality in tumor cells producing 2HG: qHTS for the HT-1080-IDH1KD cell line; HT-1080 IDH1 knockdown viability, ATP luminescence, 48 h; Potency, µM (top dose mostly 46.1 µM), without a hit: at the highest dose activity, negative = toxicity, actives largely listed as cytotoxic; 2% of 360,000 active; AID 686971, 2013;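 also: potency is read from the fitted curve at half-maximal effect; 0% = DMSO wells and -100% = cell-free medium wells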
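Cytotoxicity counter-line: IDH1KD HT-1080, 48 h, CellTiter-Glo. Curves classed by r2, magnitude and activity.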
IL-1B inflam inh: qHTS for Inhibitors of Inflammasome Signaling: IL-1-beta AlphaLISA Primary Screen; THP-1 LPS/ATP IL-1B secretion, AlphaLISA, 16 h; stronger effect = lower value; activity change, % at 57.5 µM; 4.7% of 360,000 active; in the data active = activity change below about -50%; inconclusive = mostly about -30% to -49%
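THP-1 cells pretreated 1 hr with compounds (up to 57.5 uM final), then stimulated with LPS (250 ng/mL final) plus ATP (1.25 mM final); secreted IL-1B measured by AlphaLISA after 16 hr, decreased signal indicating inhibition.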
TDP1 cell CPT: qHTS for Inhibitors of human tyrosyl-DNA phosphodiesterase 1 (TDP1): qHTS in cells in presence of CPT; chicken DT40 Tdp1-/-;hTDP1 cells + 20 nM CPT, ATP luminescence, 48 h; Potency, µM (top dose mostly 46.2 µM), inactives show at the top dose activity change, negative = growth inhibition, usual class: inhibitors; 12% of 420,000 active; also: potency is read from the fitted curve at half-maximal effect; nearly all actives have a fitted effect of over 55% in size
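Cell growth measured by CellTiter-Glo luminescence after a minimum 48 h, 37 C compound exposure with 20 nM CPT in Tdp1-knockout DT40 cells stably expressing hTDP1, seeded 400/well; qHTS titration format.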
DT40 TDP1 no CPT: qHTS for Inhibitors of human tyrosyl-DNA phosphodiesterase 1 (TDP1): qHTS in cells in absence of CPT; DT40 Tdp1-/- hTDP1 cells, no CPT, ATP luminescence, 48 h; Potency, µM (titrated, usually from 46.2 µM), for the others: at the highest dose activity change, negative = growth inhibition, usual class: inhibitors; 15% of 420,000 active; also: potency is read from the fitted curve at half-maximal effect; nearly all actives have a fitted effect of over 55% in size
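No-CPT arm: Tdp1-/-;hTDP1 DT40 cells (400/well) plus compounds, incubated ≥48 hr at 37 °C. Readout CellTiter-Glo luminescence.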
Starred values were filed as active, the others as inactive; ? = inconclusive; · = no result shown; [ ] = another dose, or the depositor's remark. The list is not random: actives were taken first. Their share in the collection is about 19%. Unless noted, calls follow the shape of the dose curve; as a rule, active = well fitted curve in the direction sought with a large enough effect; inconclusive = small, poorly fitted or top-dose-only effect, or another doubt; inactive = no such curve, though single readings can be large; an effect the other way counts as inactive or inconclusive. Unless noted, % is scaled to controls: 0 for no effect and ±100 for the full control effect.

SMILES | HT1080-NT tox | HT1080 IDH1KD tx | IL-1B inflam inh | TDP1 cell CPT | DT40 TDP1 no CPT
O=C(NCCCNc1ccc(C(F)(F)F)cc1[N+](=O)[O-])c1cc(F)c(F)cc1Cl | ? | ? | -22 | ? | 18µM*
COc1ccccc1NC(=O)c1oc2ccccc2c1NC(=O)C1CC1 | -30% | ? | 0 | ? | ?
CC[C@]12c3[nH]c4cc(-c5ccco5)ccc4c3CCN1C(=O)[C@@H](CC(=O)NCCCN(C)C)C[C@@H]2C(=O)N1CCN(C(=O)c2ccco2)CC1 | 6% | 5% | 11 | -4% | -25%
CN1C(=O)C(O)(C2COC(C)(C)CC2=O)c2cc(Br)ccc21 (stereo unspecified) | ? | ? | 57 | 5.8µM* | 4.6µM*
CC1(C(=O)NCc2ccc(F)c(F)c2)Cc2c(-c3cccc(C(F)(F)F)c3)ccnc2O1 (stereo unspecified) | ? | ? | 65 | 16µM* | 16µM*
CSc1ccc(OC2(C)CCN(Cc3ccc(-c4ccccn4)cc3)C2)cc1 (stereo unspecified) | -24% | -21% | 13 | ? | ?
COc1ccc(CCNC(=O)c2cc3c(=O)n4cccc(C)c4nc3n2C)cc1 | · | · | · | 2% | ?
CCOC(=O)c1cnc2c(-c3ccc(Cl)cc3)c(C)nn2c1N | 15% | 16% | -2 | -22% | -4%
CCOC(=O)[C@]12CCC=C1N(Cc1ccc(Cl)cc1Cl)C(=O)[C@H](CC(=O)NCc1cccs1)C2 | ? | ? | -61* | ? | 21µM*
CCN1/C(=C\C=C2\C(=O)N(c3ccccc3)C(=S)N2C)Sc2ccccc21 | -3% | 19% | -3 | ? | 10µM*
Cc1nnc(NC(=O)CSc2nc(C(C)C)nc3ccccc23)s1 | -2% | 19% | 8 | 6.5µM* | 7.1µM*
C=CCc1ccc(O)c(-c2ccc(O)c(CC=C)c2)c1 | -1% | -6% | ? | ? | 18µM*
CCC[C@H]1CN(c2ccc(Br)cc2)C(=O)[C@@H]1CC(=O)NC | -10% | -4% | -6 | -17% | ?
CC(C)c1nnc(NC(=O)COc2ccccc2[N+](=O)[O-])s1 | 2% | 3% | -16 | 8% | 0%
Cc1ccc(-c2nn3c(-c4ccco4)nnc3c3ccccc23)cc1S(=O)(=O)NCC1CCCO1 (stereo unspecified) | 2% | 1% | -26 | ? | 5.8µM*
CCOC(=O)C1=C(c2ccccc2)N=c2sc(=Cc3cc(OC)c(OC)c(OC)c3)c(=O)n2C1c1cccs1 (stereo unspecified) | -11% | -2% | ? | 8.2µM* | 13µM*
CC(C)CC1C(=O)N(Cc2cn(CCC3OCCCO3)nn2)CCS(=O)(=O)N1Cc1ccc(-c2ccc(F)cc2)cc1 (stereo unspecified) | -12% | -5% | 2 | ? | ?
Cc1c(C(=O)N2CCN(c3ccc(F)cc3)CC2)sc2ncnc(N3CCN(c4ccccn4)CC3)c12 | · | · | -84* | 18µM* | 15µM*
NC(=O)N=Nc1c(O)n(Cc2ccccc2)c2ccc(Br)cc12 | -14% | -29% | 14 | 4% | -25%
CSc1ccccc1C(=O)NCCOc1ccccc1C | 1% | 1% | -11 | ? | ?
CCOC(=O)C1=C(N)OC2=C(C(=O)CC(C)(C)C2)C1c1cccs1 (stereo unspecified) | ? | 16% | 11 | -9% | ?
CCc1cc(=O)oc2cc(C)cc(OC(C)C(=O)NC3CCN(Cc4ccccc4)CC3)c12 (stereo unspecified) | -16% | -6% | -63* | ? | ?
Cc1csc2nc(CCNS(=O)(=O)c3ccc4c(c3)OCCO4)cn12 | 0% | 8% | -14 | -9% | -14%
Clc1ccccc1-c1nnc2sc(-c3ccc4c(c3)OCO4)nn12 | ? | ? | -13 | 16µM* | ?
CN(C)S(=O)(=O)c1ccc(C(=O)OCC(=O)NCc2ccco2)cc1 | 9% | 3% | 15 | 31% | 5%
SMILES | HT1080-NT tox | HT1080 IDH1KD tx | IL-1B inflam inh | TDP1 cell CPT | DT40 TDP1 no CPT
Cc1ccc(-c2[nH]nc(N)c2N=Nc2cccc(Cl)c2C)cc1 | ? | ? | -76* | ? | 13µM*
COc1ccc(-n2c(C)cc(C(=O)COc3ccc(-n4cnnn4)cc3)c2C)cc1 | -4% | 4%[9.24 µM] | -4 | ? | ?
COc1ccc(OC)c(Nc2nc3ccccc3n3c(C)nnc23)c1 | · | · | · | -3% | -5%
O=C(Nc1ccc(F)cc1)c1cccc(N2C(=O)C3C4CCC(C4)C3C2=O)c1 (stereo unspecified) | 3% | -1% | 0 | ? | 23µM*
COc1ccc(NC(=O)C2CCC(CNS(=O)(=O)c3cccc4nsnc34)CC2)cc1OC (stereo unspecified) | · | · | · | ? | 16µM*
CCOC(=O)[C@]12CCCC=C1N(Cc1ccccc1)C(=O)[C@H](CC(=O)NCCCOC)C2 | 19% | 13% | 0 | ? | ?
Cc1cccnc1-c1cccc2c1OC(CNC(=O)C(=O)c1ccccc1)C2 (stereo unspecified) | · | · | · | ? | -28%
Cc1cccc(-n2ncc3c2CCCC3NC(=O)Cc2c(C)noc2C)c1C (stereo unspecified) | -21% | -14% | 13 | ? | ?
CCN1C(=O)/C(=C/c2nc3ccccc3c(=O)n2-c2ccccc2)c2ccccc21 | -12% | -6% | · | 21µM* | 18µM*
Cc1ccc(NC(=S)c2ccncc2)c(C)c1 | 4% | 0% | -26 | 2% | -10%
CC1(C)Cc2c(c(N3CCOCC3)nc3sc(C(N)=O)c(N)c23)CO1 | -18% | -4% | -15 | 9% | ?
N#Cc1c(N)nc(SCc2ccccc2)c(C#N)c1-c1ccco1 | ? | 8%[9.24 µM] | -73* | ? | ?
O=C(COc1ccc(F)cc1Br)NCC1(N2CCCCC2)CCCCC1 | -26% | -26% | -7 | ? | ?
Cc1c(OC(=O)CNC(=O)OC(C)(C)C)ccc2c3c(c(=O)oc12)CCC3 | 16% | -21% | -8 | -20% | -26%
O=C1C(SCCO)=C(SCCO)C(=O)c2ccccc21 | -84% | ? | -54* | 0.052µM* | 0.16µM*
COc1ccc(Oc2cnn(-c3ccccc3)c(=O)c2Br)cc1 | 2% | 0% | -63* | ? | ?
Cc1nc(NC2=NCN(CCCN3CCOCC3)CN2)nc2c(C)cccc12 | -5% | -13% | -61* | ? | 16µM*
CC(=O)c1ccc(OCCCC(=O)N2CCN(S(=O)(=O)c3cccs3)CC2)cc1 | -22% | -21% | -21 | ? | 12µM*
CC1(C(=O)NCCCNc2ncc(C(F)(F)F)cc2Cl)C=CCN1C(=O)c1ccccc1 (stereo unspecified) | 8% | -3% | -77* | ? | ?
COc1ccc(-c2cc(C)no2)cc1S(=O)(=O)N(C)c1ccc(C)cc1 | ? | ? | 24 | 10µM* | 9.2µM*
CCc1nn(CCCC(=O)NCc2ccccc2C)c(=O)c2cc3occc3n12 | 12% | 6% | -3 | -27% | 0%
